# “And” between values parts separate entries of the source, which are not always exact repeats. Equal values may be shown once.
# Test system: H9c2
# Assay: protection of cardiomyocytes from stress damage, SAR follow-up, cell-based, panel, H9c2 and HL-1, ATP luminescence, set 2 (AID 651871);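 also: cells exposed to stressor for 2 h before ATP readout; reference of the scale not given here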
# Settings: H9c2/HL-1 cardiomyocytes, 2-deoxyglucose stress, with 2-deoxyglucose; run 11, at 79 µM (top of the series)
row,Structure (SMILES),activity (protection/inhibition)
1,COc1ccc2nc(-c3cc(OC)c(OC)c(OC)c3)cc(C(=O)NCC(=O)Nc3ccc(C(C)=O)cc3)c2c1,68.6%
2,CCOC(=O)c1cccc(NC(=O)CNC(=O)c2cc(-c3cc(OC)c(OC)c(OC)c3)nc3ccccc23)c1,112%
3,COc1ccc2c(c1OC)C(=O)N1c3ccccc3C(=O)N(Cc3cccc(Cl)c3Cl)C21 (stereo not drawn),89.7% and 82.5% and -2.54%
